# Measured values published in PubChem BioAssay AID686940 (The Scripps Research Institute Molecular Screening Center, 2013).
# The campaign covered roughly 370,000 compounds. About 2,600 (0.7%) were called active.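 Rule for the calls: active = inhibition above a per-plate cutoff, mean inhibition of test wells between control levels plus 3 SD (cut at about 38% in these data); inactive = the rest.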 What follows is part of a selection rich in actives, with near analogues and random picks from the rest.
# Target: COUP transcription factor 2 (Homo sapiens) (UniProt P24468)
# Sequence (P24468 whole entry, looked up): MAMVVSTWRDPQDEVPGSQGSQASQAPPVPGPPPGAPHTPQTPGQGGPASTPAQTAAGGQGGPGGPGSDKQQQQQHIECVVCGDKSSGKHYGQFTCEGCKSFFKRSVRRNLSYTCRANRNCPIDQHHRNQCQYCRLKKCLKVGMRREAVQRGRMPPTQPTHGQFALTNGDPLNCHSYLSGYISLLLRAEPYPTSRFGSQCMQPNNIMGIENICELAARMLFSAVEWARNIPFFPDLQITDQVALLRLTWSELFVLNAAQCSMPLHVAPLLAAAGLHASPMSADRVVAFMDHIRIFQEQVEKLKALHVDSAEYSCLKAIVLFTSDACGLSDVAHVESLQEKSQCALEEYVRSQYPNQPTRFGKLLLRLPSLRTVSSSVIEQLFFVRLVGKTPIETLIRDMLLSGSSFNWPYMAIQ
# Experiment: COUP-TFII reporter suppression in human cells – cell-based, luciferase reporter, HEK293T, luminescence, primary screen (AID 686940);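 note: cells cotransfected with COUP-TFII expression vector driving the NGFI-A reporter; 0% = median of COUP-TF2 test wells and 100% = reporter-only cells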
# Conditions: HEK293T NGFI-A luciferase reporter, at 8.6 µM, active compounds read high
row,Structure (SMILES),inhibition
1,O=C(Nc1ccc(S(=O)(=O)N2CCOCC2)cc1)C1CCN(S(=O)(=O)c2ccc(Cl)cc2)CC1,44.8% (active)
2,COC(=O)C[C@H]1CC[C@H]2[C@H](COc3ccc(NC(=O)C4CC4)cc3C(=O)N2C)O1,-12.2% (inactive)
3,COC(=O)[C@]12C[C@H](CC(=O)NCCCN3CCCC3=O)C(=O)N(CCc3ccc(OC)c(OC)c3)C1=C[C@H](COCc1ccccc1)O[C@@H]2C,-3.72% (inactive)
4,CCOC(=O)[C@]12CCCC=C1N(CCCOC)C(=O)[C@@H]2CC(=O)N1CCOCC1,13% (inactive)
5,CCCOc1ccc(Oc2c(Cl)cnn(Cc3cccc4ccccc34)c2=O)cc1,3.48% (inactive)
6,COc1ccc(NC(=O)C2Cc3c(-c4cccc(NC(C)=O)c4)ccnc3O2)cc1OC (stereo unspecified),45% (active)
7,COc1ccc(NC(=O)C2(C)Cc3c(-c4cccc(NC(C)=O)c4)ccnc3O2)cc1OC (stereo unspecified),-4.02% (inactive)
8,CCOC(=O)C1=C(CC)Nc2ccccc2N=C1N,-4.65% (inactive)
9,COc1ccc(CCNC(=O)COC(=O)Cc2cc(OC)c(OC)c(OC)c2)cc1,2.38% (inactive)
10,CCOC(=O)[C@]12CCCC3=C1N(CCC3)C(=O)[C@@H](CC(=O)NCC13CC4CC(CC(C4)C1)C3)C2,21.7% (inactive)
11,O=C(Nc1ccccc1)N1CCN(Cc2nc3ccccc3c(=O)[nH]2)CC1,13.6% (inactive)
12,CC(CCN1CCC(C(O)(c2ccccc2)c2ccccc2)CC1)Oc1ccc(Cl)cc1 (stereo unspecified),3.23% (inactive)
13,COc1cc(C(=O)OCCCN2CCOCC2)cc(OC)c1OC,-1.26% (inactive)
14,CC(c1c[nH]c2ccccc12)c1c(-c2ccccc2)n(C)c2ccccc12 (stereo unspecified),0.69% (inactive)
15,O=C(OC12CCCN(C1)/C(=C/c1ccccc1)C2)c1ccco1 (stereo unspecified),-14.4% (inactive)
16,CN(C)Cc1cn(-c2ccc(-c3noc4c3C(=O)N(CC(=O)N3CCOCC3)CC4)cc2)nn1,6.87% (inactive)
17,O=C(Cc1cccs1)Nc1ccc([N+](=O)[O-])cc1,1.87% (inactive)
18,CCOC(=O)C1=C(c2ccc(OC)cc2)C(=O)c2ccccc2C1=O,74.4% (active)
19,Cc1cc(C(=O)COC(=O)C2CC2)c(C)n1-c1ccc(F)cc1,56.4% (active)
20,COc1ccc(C(=O)Nc2nc(-c3ccc(S(=O)(=O)N4CCOCC4)cc3)cs2)cc1,70.8% (active)
21,Cc1ccccc1OCC(=O)Nc1ccc(N2CCN(C(=O)C(C)C)CC2)c(Cl)c1,40.9% (active)
22,COc1cccc(N2CCN(CC(=O)N(C)Cc3ccc(F)cc3)CC2)c1,1.56% (inactive)

row,Structure (SMILES),inhibition
1,COc1cccc(/C=C2\CC3(OC(C)=O)CCCN2C3)c1 (stereo unspecified),-14.3% (inactive)
2,O=C(CSc1nnc(-c2ccccn2)n1-c1ccccc1)Nc1ccc2cn[nH]c2c1,13.3% (inactive)
3,CC(C)CNc1cccc2c1S(=O)(=O)N(Cc1cn(Cc3ccc(Cl)cc3)nn1)Cc1ccccc1O2,5.91% (inactive)
4,CCOC(=O)N1CCN(C(=O)C2CCN(Cc3ccc(OC)cc3OC)CC2)CC1,5.07% (inactive)
5,CN(C)S(=O)(=O)c1cccc(C(=O)N/N=C\c2ccco2)c1,2.18% (inactive)
6,CCc1ccccc1NC(=O)c1cc(-c2ccc3c(c2)OCO3)on1,-0.24% (inactive)
7,COc1cccc(CNC(=O)C2CCCN(c3nc4ccccc4o3)C2)c1OC (stereo unspecified),-7.71% (inactive)
8,O=C(CCC(=O)N1CCN(S(=O)(=O)c2ccc(Cl)cc2)CC1)NCc1cccc(C(F)(F)F)c1,53% (active)
9,CCC(=O)c1c(CC)c2n3c1=CC[C@H]3CC(Br)C=2 (stereo partly specified),6.74% (inactive)
10,O=C(Nc1ccc(Br)cc1)OCCN1C(=O)CCC12CCC(c1ccccc1)CC2 (stereo unspecified),-11.1% (inactive)
11,COc1ccc2c(c1)c(=Cc1ccc(N(C)C)cc1)c1cc(-c3ccccc3)[n+](C)n12,76.4% (active)
12,CCC(c1ccc(NC(=O)OC(C)(C)C)cc1)c1cc(OC)cc(OC)c1 (stereo unspecified),20% (inactive)
13,CCCCNC(=O)C[C@H]1C[C@@]2(C(=O)OC)C(=C[C@H](COCc3ccccc3)O[C@@H]2C)N(Cc2ccc(Cl)cc2Cl)C1=O,1.56% (inactive)
14,CCC(=O)OCCCN1C(=O)CCC12CCC(c1ccccc1)CC2 (stereo unspecified),-6.04% (inactive)
15,Cc1ccc(NC(=O)Nc2cc(C)nn2-c2ccccc2)cc1,-17.6% (inactive)
16,CSc1ccc(C=Nn2c(-c3ccc(F)cc3)n[nH]c2=S)cc1,-7.74% (inactive)
17,O=C(Nc1nc2ccc(Cl)cc2s1)c1cc(-c2ccc(Cl)cc2)nc2ccccc12,-23.3% (inactive)
18,C=C(C)C1CC23C(=O)C4(C(=O)c5ccccc5)C[C@@]5(C)CCC(CC2C1(C)C)(C4=O)C35OC (stereo partly specified),-4.41% (inactive)
19,CCCC[C@H]1C2CC(OC(=O)NCc3ccccc3)C(C2)[C@H]2CCCCN21 (stereo partly specified),2.27% (inactive)
20,Cn1c(CN2CCOCC2)nc2cc(NC(=O)c3ccc(Cl)cc3)ccc21,49.9% (active)
21,Nc1[nH]c(/C=C2/CCCCC2n2[nH]c(=O)n(-c3ccccc3)c2=O)c(Cc2ccccc2)[n+]1Cc1ccccc1 (stereo unspecified),10.8% (inactive)
22,COc1cccc(CNc2nc3cc(-c4csc5ccccc45)sc3c(=O)n2C)c1,5.09% (inactive)

row,Structure (SMILES),inhibition
1,O=C(Nc1ccccc1Cl)/C(Cl)=C(\Cl)S(=O)c1ccccc1 (stereo unspecified),99% (active)
2,Cc1ccc2nc(-c3ccccc3)c(CC3CCCCC3)n2c1,-52.4% (inactive)
3,O=C(NCCc1ccc(F)cc1)c1ccc(S(=O)(=O)N2CCCCC2)cc1,-1.06% (inactive)
4,Cc1ccccc1CS(=O)(=O)Cc1ccc(C(=O)Nc2ccc(Cl)cc2)o1,60.1% (active)
5,Cc1ccc(Cn2cc(CN3[C@@H](C)COc4cc(Br)ccc4S3(=O)=O)nn2)cc1,7.53% (inactive)
6,CC(C)(C)NC(=O)C(c1cccnc1)N(C(=O)c1cnco1)c1ccc(C(C)(C)C)cc1 (stereo unspecified),36.4% (inactive)
7,O=S1(=O)c2c(cccc2N2CC[C@H](O)C2)O[C@@H]2CCN1C2,10.5% (inactive)
8,CCN(C(=O)[C@@H](C1CC1)[C@@H](O)c1ccc2ccccc2c1)c1ccccc1,8.36% (inactive)
9,C=CCN1C(=O)[C@H](CC(=O)N2CCN(C(=O)OCC)CC2)[C@@]2(C(=O)OCC)CCCC=C12,-10.2% (inactive)
10,COc1ccccc1C(=O)NC1CCCCN(C(C)C)C1=O (stereo unspecified),2.43% (inactive)
11,O=C1Nc2ccccc2OC1CC(=O)N1CCCCCCC1 (stereo unspecified),18.8% (inactive)
12,O=C(NCc1ccc(Cl)cc1)C1CCCN(c2nc3ccccc3o2)C1 (stereo unspecified),18.9% (inactive)
13,CCCOC(=O)c1[nH]c2c(c1C)C(=O)CC(c1cc(OC)c(OC)c(OC)c1)C2 (stereo unspecified),62.1% (active)
14,COc1cc(F)ccc1-c1cc(C(=O)NCC2CCCCC2)[nH]n1,-27.9% (inactive)
15,CCOC(=O)C1=C(N)N2C(=O)C(C)SC2=C(C(=O)OCC)C1c1cc(OC)c(OC)c(OC)c1 (stereo unspecified),-10.4% (inactive)
16,CN(CCc1ccccc1)C(=O)c1cccc(NC(=O)Cc2cccc(NC(=O)C3CCCN(C(=O)C4CCC4)C3)c2)c1 (stereo unspecified),9.42% (inactive)
17,CC(C)(C)OC(=O)NCc1cc(F)ccc1/C=C/S(=O)(=O)NCCc1ccccc1,9.33% (inactive)
18,O=C(OC12CC3CC(CC(C3)C1)C2)c1ccc(NCc2cc(O)ccc2O)cc1,82.7% (active)
19,COc1ccc(NS(=O)(=O)c2cc(NC(=O)c3ccc(S(=O)(=O)N(C)C)cc3)ccc2N2CCOCC2)cc1,9.06% (inactive)
20,COc1ccc(CNC(=O)C(C)n2nc(C)c3c(C)n(-c4ccccc4)nc3c2=O)c(OC)c1 (stereo unspecified),10.4% (inactive)
21,N=C(N)SCc1cccc2ccccc12,38.5% (active)
22,Cc1nc(C(=O)NCc2ccccc2)sc1C1(C)CC(c2cccnc2)=NO1 (stereo unspecified),37.6% (active)

row,Structure (SMILES),inhibition
1,Clc1c(OCCCn2ccnc2)ccc2ccccc12,-3.68% (inactive)
2,CCOc1ccc(OCc2ccc(C(=O)N(C)c3ccccc3)o2)cc1,-8.76% (inactive)
3,O=S1(=O)c2c(NCc3ccco3)cccc2Oc2ccccc2CN1Cc1cn(Cc2cccc(C(F)(F)F)c2)nn1,-1.36% (inactive)
4,COC(=O)[C@]1(S(=O)(=O)c2ccccc2)C[C@@H]2ON=C(c3ccc(OC)cc3)[C@@H]2C1,3.59% (inactive)
5,CCN(CC)C(=O)CC[C@@H]1CC[C@]2(CCCN(S(=O)(=O)C3CCCCC3)C2)O1,10.7% (inactive)
6,COc1ccc(-n2c(COc3ccc(C)cc3)nnc2SCC(=O)Nc2ccc(Oc3ccccc3)cc2)cc1,9.67% (inactive)
7,COc1ccc(C(=O)Nc2cc(S(=O)(=O)N3CCCC3)ccc2Cl)cc1,1.63% (inactive)
8,Cc1ccc(S(=O)(=O)N2CCCC(C(=O)N3CCN(C)CC3)C2)cc1 (stereo unspecified),8.22% (inactive)
9,CCOC(=O)C1CCN(C(=O)C(C)(C)NC(=O)Nc2ccccc2Cl)CC1,25.7% (inactive)
10,O=C(CCl)NC1CCCCN(Cc2cccc(C(F)(F)F)c2)C1=O (stereo unspecified),4.87% (inactive)
11,O=C(C1CCCN1S(=O)(=O)c1ccccc1)N1CCc2ccccc2C1 (stereo unspecified),7.01% (inactive)
12,C[C@@H](NC(=O)c1ccccc1OCC(=O)Nc1ccc(I)cc1)C(=O)N(C)Cc1ccccc1,3.89% (inactive)
13,CCc1cc2c(NC3CCCC3)ncnc2s1,39.9% (active)
14,CCCCN1C(=O)C(=O)N(CC(=O)Nc2cccc(C(C)=O)c2)C1=O,0.73% (inactive)
15,Cc1ccc(NC(=O)CN(C)Cc2ccc(F)cc2)c([N+](=O)[O-])c1,-11.4% (inactive)
16,Clc1ncn(CCOc2ccccc2)c1Cl,6.16% (inactive)
17,CCCCOCCCNC(=O)C[C@H]1C[C@@]2(C(=O)OC)C(=C[C@H](COCc3ccccc3)O[C@@H]2C)N(Cc2cccc3ccccc23)C1=O,14.6% (inactive)
18,CCSc1nsc(NC(=O)Nc2cccc(C(C)=O)c2)n1,17.5% (inactive)
19,COc1ccc(CC(N)c2csc(NC(=O)Nc3ccc(C(C)C)cc3)n2)cc1 (stereo unspecified),15.8% (inactive)
20,CCOC(=O)N1CCN(C(=O)C2CCN(c3ncnc4c3sc3cccc(F)c34)CC2)CC1,46.1% (active)
